Among all 200,000 compounds or so, about 720 (0.36%) were called active. Inconclusive results (about 8%) are left out. Calls come from the whole dose curve; as a rule, active = well fitted activation curve with a large enough effect; inconclusive = small, poorly fitted or top-dose-only effect, or effect the other way, or another doubt; inactive = flat fitted curve, though single readings scatter. The list shows a part of the results.
Potency is the fitted concentration of half-maximal effect.

The target in the assay is Lysosomal alpha-glucosidase (Homo sapiens) (UniProt P10253). In words: qHTS Assay for Activators of Human alpha-Glucosidase as a Potential Chaperone Treatment of Pompe Disease. Note: nearly all actives have a fitted effect of over 80% in size. The conditions noted are these: purified enzyme, 4-MU-alpha-glucoside fluorescence, 20 min. An excerpt:
NIH Chemical Genomics Center [NCGC] NIH Molecular Libraries Probe Production centers Network [MLPCN] MLPCN Grant: 1R03MH084841-01 Assay Submitter (PI): Wei Zheng NCGC Assay Overview: Alpha-glucosidase is responsible for hydrolysis of terminal, non-reducing 1,4-linked alpha-D-glucose residues with release of alpha-D-glucose. It is a lysosomal hydrolase that is required for the degradation of a small percentage (1-3%) of cellular glycogen in human. Deficiency of this enzyme results in glycogen-storage disease type II (GSDII), also referred to as Pompe disease, an autosomal recessive disorder. Structurally normal glycogen is accumulated in lysosomes and cytoplasm in affected patients, primarily in muscle tissues. Excessive glycogen storage within lysosomes may interrupt normal functioning of other organelles and leads to cellular injury. In turn, this leads to enlargement and dysfunction of the entire organ involved (eg, cardiomyopathy and muscle weakness). It has reported that the improper folding and trafficking of alpha-glucosidase resulting from the genetic mutations may account for a significant number of Pompe patients. […] We optimized this alpha-glucosidase assay in 1536-well plate format for identifying the novel small molecule inhibitors with the structures other than the sugar analogs in order to develop the new pharmacological chaperones, but are also able to detect potential activators. In conjunction with assays against alpha-galactosidase (AID 1467), fluorogenic false positive compounds can be identified.
NCGC Assay Protocol Summary: This is a fluorogenic enzyme assay with 4-methylumbelliferyl-alpha-D-[…] as the substrate and human alpha-glucosidase as the enzyme preparation. Upon the hydrolysis of this fluorogenic substrate, the resulting product, 1. 4-methyllumbelliferone, can be excited at 365 nm and emits at 440 nm which can be detected by a standard fluorescence plate reader. Data were normalized to the controls for basal activity (without enzyme) and 100% activity (with enzyme). In the AC50 values were determined from concentration-response data modeled with the standard Hill equation. Assay buffer: 50 mM citric acid (titrated with potassium phosphate to pH 5.0), 0.005% Tween-20, pH 5.0. (pH 5.0 is an optimal condition for this enzyme assay) 1536-well assay protocol for the human alpha-glucosidase: (1) Add 2 ul/well of enzyme (4 nM final) (2) Add 23 nL compounds in DMSO solution. The final titration was 0.7 nM to 77 uM. (3) Add 1 ul of substrate (400 uM final) (4) Incubate at room temperature for 20 min. (5) Add 2 ul stop solution (1M NaOH and 1M Glycine mixture, pH 10) (6) Detect the assay plate in a ViewLux plate reader (PerkinElmer) with Ex=365 nm and Em=440nm. Keywords: Alpha-glucosidase, Pompe Disease, pharmacological chaperone, chaperone therapy, high throughput screening, alpha-glucosidase inhibitor, MLSMR, MLSCN, NIH Roadmap, qHTS and NCGC
(In general: qHTS replaces the single test concentration by a dilution series.)
Regarding `CCOP(=O)(OCC)c1nc(-c2cccc3ccccc23)oc1NCCc1ccc(OC)cc1`, the Potency was 31.6 µM (active).

Turning to `CCCOC(=O)c1c(N)n(Cc2cccs2)c2nc3ccccc3nc12`, the Potency was 39.8 µM (active). As to `CCOC(=O)c1c(N)n(Cc2ccco2)c2nc3ccccc3nc12`, the Potency was 39.8 µM (active).

For `CC(C)(C)OC(=O)c1c(N)n(Cc2ccco2)c2nc3ccccc3nc12`, the Potency is 35.5 µM (active). For the molecule `N#CC1=C(N)Oc2c(c(=O)oc3ccccc23)C1c1ccc(OC(=O)N2CCOCC2)cc1` (centres undefined), the Potency is 35.5 µM (active).

Turning to `COCCN1Cc2cc(=O)n3c([nH]c4ccccc43)c2C1=N`, the Potency is 31.6 µM (active). To `CCOC(=O)c1c(N)n(Cc2ccc(OC)cc2)c2nc3ccccc3nc12` belongs 25.1 µM (active); to `CN1CCc2c(C#N)c(Cl)nc(Cl)c2C1`, 35.5 µM (active); to `CC(C)CCn1c(N)c(C(=O)NCc2cccs2)c2nc3ccccc3nc21`, 28.2 µM (active). `CCCCn1c(NC(=O)c2ccc(Br)o2)c(C(=O)OCC)c2nc3ccccc3nc21`: the Potency is 35.5 µM (active).

As for `COP(=O)(OC)c1nc(-c2cccc3ccccc23)oc1NCCc1ccccc1`, the Potency is 31.6 µM (active).

On to `CC(C)CCOC(=O)c1c(N)n(CC2CCCO2)c2nc3ccccc3nc12` (centres undefined), for which the Potency was 39.8 µM (active).

As for `COc1ccc(-c2cc(=NCCC(=O)O)c3cc(C)ccc3o2)cc1`, the Potency was 28.2 µM (active). To `CCOC(=O)c1c(N)n(CCCOC(=O)c2ccco2)c2nc3ccccc3nc12` belongs 35.5 µM (active). To `CCCCCn1c(N)c(C(=O)NCCN2CCOCC2)c2nc3ccccc3nc21` belongs 35.5 µM (active); to `COCCCn1c(N)c(C(=O)OCCOC)c2nc3ccccc3nc21`, 31.6 µM (active); to `CCOP(=O)(OCC)c1nc(-c2cccc3ccccc23)oc1N1CCCCC1`, 35.5 µM (active). To `CC(C)OC(=O)c1c(N)n(CC2CCCO2)c2nc3ccccc3nc12` (centres undefined) belongs 35.5 µM (active); to `CC(C)OCCCNC(=O)c1c(N)n(CC2CCCO2)c2nc3ccccc3nc12` (centres undefined), 39.8 µM (active); to `O=C(c1cc2c(s1)-c1ccccc1OC2)N1CCC2(CC1)OCCO2`, 39.8 µM (active). Consider `Nc1c(C(=O)NCCN2CCOCC2)c2nc3ccccc3nc2n1Cc1ccco1`, for which the Potency was 39.8 µM (active).

On to `COCCNC(=O)c1c(N)n(Cc2ccco2)c2nc3ccccc3nc12`, for which the Potency was 31.6 µM (active). To `COc1ccc(CNc2oc(-c3cccc4ccccc34)nc2P(=O)(OC)OC)cc1` belongs 35.5 µM (active); to `COCCOC(=O)c1c(N)n(Cc2ccco2)c2nc3ccccc3nc12`, 35.5 µM (active). To `CCC(C)OC(=O)c1c(N)n(Cc2cccs2)c2nc3ccccc3nc12` (centres undefined) belongs 35.5 µM (active). As to `CC(C)CCn1c(N)c(C(=O)OCC2CCCO2)c2nc3ccccc3nc21` (centres undefined), the Potency is 31.6 µM (active). As for `COCCOC(=O)c1c(N)n(Cc2ccc(OC)cc2)c2nc3ccccc3nc12`, the figure is 35.5 µM (active). To `COP(=O)(OC)c1nc(-c2cccc3ccccc23)oc1N1CCCCC1` belongs 35.5 µM (active); to `COCCCn1c(N)c(C(=O)OC(C)COC)c2nc3ccccc3nc21` (centres undefined), 39.8 µM (active); to `COC(=O)c1c(N)n(Cc2ccc(OC)cc2)c2nc3ccccc3nc12`, 35.5 µM (active). As for `COC(=O)c1ccc(C(=O)OC)c(NC(=O)Oc2ccccc2)c1`, the Potency was 31.6 µM (active). As for `COCCOC(=O)c1c(N)n(Cc2ccccc2)c2nc3ccccc3nc12`, the figure is 35.5 µM (active); as for `CC(=O)N1CCC2(CC1)CC(=O)c1cc(OCC(=O)N3CCC4(CC3)OCCO4)ccc1O2`, 31.6 µM (active).

`N#Cc1c(Cl)nc(Cl)c2c1CCN(Cc1ccccc1)C2`: the Potency is 31.6 µM (active).

`Nc1c(C(=O)OC2CCCCC2)c2nc3ccccc3nc2n1CC1CCCO1` (centres undefined): the Potency is 35.5 µM (active). As for `CCOP(=O)(OCC)c1nc(-c2cccc3ccccc23)oc1N1CCOCC1`, the figure is 39.8 µM (active); as for `CCCCn1c(N)c(C(=O)OCC2CCCO2)c2nc3ccccc3nc21` (centres undefined), 35.5 µM (active); as for `CCCNC(=O)c1c(N)n(CC2CCCO2)c2nc3ccccc3nc12` (centres undefined), 31.6 µM (active). To `COc1ccc(-c2cc(=NCCCCCC(=O)O)c3cc(C)ccc3o2)cc1` belongs 31.6 µM (active).
